Laboratory results taken from PubChem BioAssay AID1159580 (chemical genetic matrix, 2015).
About 2,000 (36%) of roughly 5,500 compounds were called active. Roughly 18% stayed inconclusive and do not appear here. No stated cut-off is given here; in the data, active means normalized growth mostly below about 0.91 (no sharp cut-off); inconclusive means no clear call, values can overlap the other calls; inactive means mostly above about 0.92. The list shows a part of the results.

Test: chemical genetic growth profiling, strain panel (AID 1159580);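 further: tested at 20 µM; growth read once vehicle control cultures reached saturation at 30 °C; 1 = growth at the plate median or of vehicle wells; lower values mean less growth of the strain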
Details: S. cerevisiae deletion strains, growth OD

Measured: normalized growth

CNC(=O)Oc1cccc2c1OC(C)(C)O2
inactive: locus YAL013W, strain DEP1, active compounds read low 1.01 | locus YAL021C, strain ccr4, active compounds read low 0.991 | locus YAL026C, strain drs2, active compounds read low 1 | locus YAL030W, strain snc1, active compounds read low 1.01 | locus YBL061C, strain skt5, active compounds read low 1 | locus YBR009C, strain hhf1, active compounds read low 1 | locus YBR021W, strain FUR4, active compounds read low 1.03 | locus YBR023C, strain chs3, active compounds read low 1 | locus YBR171W, strain sec66, active compounds read low 1.01 | locus YBR229C, strain ROT2, active compounds read low 1.02 | locus YBR231C, strain swc5, active compounds read low 1 | locus YBR279W, strain paf1, active compounds read low 0.994 | locus YCL011C, strain gbp2, active compounds read low 1 | locus YCL016C, strain dcc1, active compounds read low 1 | locus YCL029C, strain bik1, active compounds read low 0.999 | locus YCL061C, strain MRC1, active compounds read low 0.998 | locus YCL069W, strain vba3, active compounds read low 0.998 | locus YCR088W, strain abp1, active compounds read low 1 | locus YDL005C, strain med2, active compounds read low 0.996 | locus YDL035C, strain GPR1, active compounds read low 1.02 | locus YDL040C, strain nat1, active compounds read low 1 | locus YDL074C, strain BRE1, active compounds read low 1.07 | locus YDL101C, strain DUN1, active compounds read low 1.03 | locus YDL134C, strain PPH21, active compounds read low 1.02 | locus YDL185W, strain tfp1, active compounds read low 0.995 | locus YDL192W, strain arf1, active compounds read low 0.993 | locus YDR001C, strain nth1, active compounds read low 1 | locus YDR069C, strain doa4, active compounds read low 1 | locus YDR101C, strain arx1, active compounds read low 0.989 | locus YDR137W, strain rgp1, active compounds read low 1.05 | locus YDR150W, strain NUM1, active compounds read low 1.02 | locus YDR159W, strain sac3, active compounds read low 0.988 | locus YDR162C, strain NBP2, active compounds read low 1.02 | locus YDR195W, strain ref2 0.967 | locus YDR297W, strain sur2, active compounds read low 0.997 | locus YDR318W, strain mcm21, active compounds read low 0.996 | locus YDR334W, strain swr1, active compounds read low 1.01 | locus YDR335W, strain msn5, active compounds read low 0.995 | locus YDR388W, active compounds read low 0.996 | locus YDR392W, strain spt3, active compounds read low 0.814 | locus YDR502C, strain sam2, active compounds read low 0.997 | locus YEL003W, strain gim4, active compounds read low 0.999 | locus YEL037C, strain rad23, active compounds read low 0.998 | locus YEL061C, strain CIN8 (second series), active compounds read low 1.01 | locus YEL061C, strain CIN8, active compounds read low 1.01 | locus YER015W, strain faa2, active compounds read low 1 | locus YER016W, strain bim1, active compounds read low 0.998 | locus YER110C, active compounds read low 1 | locus YER111C, strain swi4, active compounds read low 0.992 | locus YER155C, strain BEM2 (second series), active compounds read low 0.998 | locus YER155C, strain BEM2, active compounds read low 1.02 | locus YER167W, strain BCK2, active compounds read low 1.01 | locus YFR010W, strain ubp6, active compounds read low 0.987 | locus YGL078C, strain dbp3, active compounds read low 0.99 | locus YGL086W, strain mad1, active compounds read low 0.996 | locus YGL167C, strain pmr1, active compounds read low 1 | locus YGL173C, strain kem1, active compounds read low 1 | locus YGL227W, strain vid30, active compounds read low 0.999 | locus YGL240W, strain doc1, active compounds read low 0.986 | locus YGL248W, strain PDE1, active compounds read low 1.01 | locus YGL253W, strain hxk2, active compounds read low 1 | locus YGR078C, strain PAC10, active compounds read low 1.02 | locus YGR135W, strain pre9, active compounds read low 0.999 | locus YGR229C, strain SMI1, active compounds read low 1.03 | locus YGR252W, strain gcn5, active compounds read low 0.941 | locus YHR013C, strain ard1, active compounds read low 0.946 | locus YHR027C, strain rpn1, active compounds read low 1.01 | locus YHR030C, strain SLT2, active compounds read low 1.02 | locus YHR079C, strain IRE1 (second series), active compounds read low 0.99 | locus YHR094C, strain hxt1, active compounds read low 0.995 | locus YHR129C, strain ARP1, active compounds read low 1.02 | locus YHR142W, strain chs7, active compounds read low 1 | locus YHR200W, strain rpn10, active compounds read low 0.995 | locus YIL066C, strain RNR3, active compounds read low 1.02 | locus YIL073C, strain SPO22, active compounds read low 0.954 | locus YIL125W, strain kgd1, active compounds read low 1 | locus YIR030C, strain dcg1, active compounds read low 0.995 | locus YJL092W, strain hpr5, active compounds read low 1 | locus YJL095W, strain BCK1 (second series), active compounds read low 0.997 | locus YJL095W, strain BCK1, active compounds read low 1.04 | locus YJL115W, strain asf1, active compounds read low 0.997 | locus YJL129C, strain trk1, active compounds read low 1.02 | locus YJL134W, strain LCB3, active compounds read low 1.02 | locus YJL154C, strain vps35, active compounds read low 1 | locus YJL164C, strain tpk1, active compounds read low 0.991 | locus YJL166W, strain qcr8, active compounds read low 0.992 | locus YJL168C, strain set2, active compounds read low 0.991 | locus YJL187C, strain SWE1 (second series), active compounds read low 1.01 | locus YJL187C, strain SWE1, active compounds read low 1.01
